Data published in PubChem BioAssay AID1159580 (chemical genetic matrix, 2015).
“And” between values parts separate entries of the source, which are not always exact repeats. Equal values may be shown once. Hit rate of the full screen: of about 5,500 compounds, about 2,000 (36%) were called active. Another 18% or so got no clear call; they are omitted. No stated cut-off is given here; in the data, active means normalized growth mostly below about 0.91 (no sharp cut-off); inconclusive means no clear call, values can overlap the other calls; inactive means mostly above about 0.92. Some of the results follow.

Assay: chemical genetic growth profiling, strain panel (AID 1159580);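 further: tested at 20 µM; growth read once vehicle control cultures reached saturation at 30 °C; 1 = growth at the plate median or of vehicle wells; lower values mean less growth of the strain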
Conditions: S. cerevisiae deletion strains, growth OD

Measured: normalized growth

CC(C)(C)NCC(O)c1ccccc1Cl (stereo unspecified)
inactive: locus YAL013W, strain DEP1, hits give low values 0.993 | locus YAL021C, strain ccr4, hits give low values 1.01 | locus YAL026C, strain drs2, hits give low values 1.01 | locus YAL030W, strain snc1, hits give low values 0.979 | locus YAL040C, strain CLN3, hits give low values 0.966 | locus YBL061C, strain skt5, hits give low values 0.991 | locus YBR009C, strain hhf1, hits give low values 0.972 | locus YBR021W, strain FUR4, hits give low values 0.98 | locus YBR023C, strain chs3, hits give low values 0.993 | locus YBR171W, strain sec66, hits give low values 0.989 | locus YBR229C, strain ROT2, hits give low values 0.95 | locus YBR231C, strain swc5, hits give low values 0.989 | locus YBR279W, strain paf1, hits give low values 1 | locus YCL011C, strain gbp2, hits give low values 0.995 | locus YCL016C, strain dcc1, hits give low values 0.988 | locus YCL029C, strain bik1, hits give low values 0.978 | locus YCL061C, strain MRC1 (second series), hits give low values 1.01 | locus YCL061C, strain MRC1, hits give low values 0.992 | locus YCL069W, strain vba3, hits give low values 0.991 | locus YCR088W, strain abp1, hits give low values 0.99 | locus YDL005C, strain med2, hits give low values 1.01 | locus YDL035C, strain GPR1, hits give low values 0.947 | locus YDL040C, strain nat1, hits give low values 0.979 | locus YDL074C, strain BRE1, hits give low values 1.01 | locus YDL101C, strain DUN1, hits give low values 0.987 | locus YDL134C, strain PPH21, hits give low values 0.98 | locus YDL185W, strain tfp1, hits give low values 0.991 | locus YDL192W, strain arf1, hits give low values 0.973 | locus YDR001C, strain nth1, hits give low values 0.978 | locus YDR069C, strain doa4, hits give low values 0.988 | locus YDR101C, strain arx1, hits give low values 0.992 | locus YDR137W, strain rgp1, hits give low values 1.01 | locus YDR150W, strain NUM1, hits give low values 0.976 and 1.01 | locus YDR159W, strain sac3, hits give low values 0.939 | locus YDR162C, strain NBP2, hits give low values 0.979 | locus YDR195W, strain ref2 0.959 | locus YDR297W, strain sur2, hits give low values 1.01 | locus YDR318W, strain mcm21, hits give low values 1 | locus YDR334W, strain swr1, hits give low values 0.996 | locus YDR335W, strain msn5, hits give low values 0.991 | locus YDR363W, strain ESC2, hits give low values 0.999 | locus YDR388W, hits give low values 0.991 | locus YDR392W, strain spt3, hits give low values 0.831 | locus YDR502C, strain sam2, hits give low values 0.965 | locus YEL003W, strain gim4, hits give low values 0.996 | locus YEL037C, strain rad23, hits give low values 0.994 | locus YEL061C, strain CIN8 (second series), hits give low values 0.987 | locus YEL061C, strain CIN8, hits give low values 0.985 | locus YER002W, strain NOP16, hits give low values 0.988 | locus YER015W, strain faa2, hits give low values 0.995 | locus YER016W, strain bim1, hits give low values 0.989 | locus YER110C, hits give low values 0.966 | locus YER111C, strain swi4, hits give low values 0.992 | locus YER155C, strain BEM2 (second series), hits give low values 0.958 | locus YER155C, strain BEM2, hits give low values 1 | locus YER167W, strain BCK2, hits give low values 0.957 | locus YFR010W, strain ubp6, hits give low values 1 | locus YGL078C, strain dbp3, hits give low values 0.982 | locus YGL086W, strain mad1, hits give low values 0.978 | locus YGL167C, strain pmr1, hits give low values 0.989 | locus YGL173C, strain kem1, hits give low values 1.01 | locus YGL227W, strain vid30, hits give low values 0.988 | locus YGL240W, strain doc1, hits give low values 0.981 | locus YGL248W, strain PDE1, hits give low values 0.984 | locus YGL253W, strain hxk2, hits give low values 0.994 | locus YGR078C, strain PAC10, hits give low values 1.01 and 1.02 | locus YGR135W, strain pre9, hits give low values 0.979 | locus YGR229C, strain SMI1, hits give low values 1.01 and 1.03 | locus YGR252W, strain gcn5, hits give low values 0.898 | locus YHR013C, strain ard1, hits give low values 0.952 | locus YHR027C, strain rpn1, hits give low values 0.996 | locus YHR030C, strain SLT2, hits give low values 0.992 and 0.981 | locus YHR079C, strain IRE1 (second series), hits give low values 1 | locus YHR079C, strain IRE1, hits give low values 0.977 | locus YHR094C, strain hxt1, hits give low values 0.991 | locus YHR129C, strain ARP1, hits give low values 0.997 | locus YHR142W, strain chs7, hits give low values 1.02 | locus YHR200W, strain rpn10, hits give low values 1.01 | locus YIL066C, strain RNR3, hits give low values 0.978 | locus YIL073C, strain SPO22, hits give low values 0.972 | locus YIL125W, strain kgd1, hits give low values 0.989 | locus YIR030C, strain dcg1, hits give low values 0.983 | locus YJL092W, strain hpr5, hits give low values 0.997 | locus YJL095W, strain BCK1 (second series), hits give low values 0.996 | locus YJL095W, strain BCK1, hits give low values 1.02 and 0.99 | locus YJL115W, strain asf1, hits give low values 0.987 | locus YJL129C, strain trk1, hits give low values 1 | locus YJL134W, strain LCB3, hits give low values 0.981 | locus YJL154C, strain vps35, hits give low values 0.989 | locus YJL164C, strain tpk1, hits give low values 1.01 | locus YJL166W, strain qcr8, hits give low values 0.987 | locus YJL168C, strain set2, hits give low values 0.995 | locus YJL187C, strain SWE1 (second series), hits give low values 0.994 | locus YJL187C, strain SWE1, hits give low values 0.997 | locus YJR043C, strain POL32, hits give low values 1.03 | locus YJR066W, strain TOR1, hits give low values 0.921
